± gives the standard deviation.
Columns and labels:
Assay in all cases: peptide microarray binding signal (635 nm), min-max normalized on array (fraction of array maximum); higher = stronger binding
Conditions in all cases: peptide region: H3 30-42
[1] = target: T1, HaloTag-ATRX ADD domain (163-292)
T1 chain: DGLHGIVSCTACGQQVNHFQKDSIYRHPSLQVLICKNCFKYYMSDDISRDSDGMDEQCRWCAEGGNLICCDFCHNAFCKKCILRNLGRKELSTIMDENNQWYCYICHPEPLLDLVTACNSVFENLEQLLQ
Summary of the method: (§1)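 For each library, binding signal was taken as the triplicate-spot mean intensity and then min-max scaled. Spots of histone 13-mer peptide–cellulose conjugates on nitrocellulose, printed in triplicate with a Cy3 tracer, were probed for 1 h at 4°C with either biotin-labelled HaloTag reader fusions (10 nM to 1 μM) and streptavidin-Alexa Fluor 647 or rabbit histone antibodies (1:10,000 to 1:2,000) and anti-rabbit Alexa 647. Readout at 635 nm came from an Axon GenePix 4000B.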

[2] = target: HaloTag-ING2 PHD (mouse Ing2 200-280)
Summary of the method: as §1

[3] = target: anti-H3K4me3 antibody ab8580
Summary of the method: as §1

[4] = target: anti-H3K9me3 antibody ab8898
Summary of the method: as §1

[5] = peptide modifications: H3T32ph, binder concentration: 1:2,000 dilution
[6] = peptide modifications: H3T32ph, binder concentration: 1:10,000 dilution
[7] = peptide modifications: H3K37ac, binder concentration: 1:2,000 dilution
[8] = peptide modifications: H3K37ac, binder concentration: 1:10,000 dilution
[9] = peptide modifications: H3T32ph H3K36me2, binder concentration: 1:2,000 dilution
[10] = peptide modifications: H3T32ph H3K36me2, binder concentration: 1:10,000 dilution
[11] = peptide modifications: H3T32ph H3K36ac, binder concentration: 1:2,000 dilution
[12] = peptide modifications: H3T32ph H3K36ac, binder concentration: 1:10,000 dilution
[13] = peptide modifications: H3T32ph H3K36me3, binder concentration: 1:2,000 dilution
[14] = peptide modifications: H3T32ph H3K36me3, binder concentration: 1:10,000 dilution

With PATGGVKKPHRYR [H3 30-42 P A Tph G G V K K P H R Y R] the “peptide microarray binding signal” value ([1]; peptide modifications: H3T32ph, binder concentration: 50 nM) was 0.004984 ± 4.8e-05, the “peptide microarray binding signal” value ([1]; peptide modifications: H3T32ph, binder concentration: 500 nM) was 0.0106 ± 0.00088 and the “peptide microarray binding signal” value ([2]; peptide modifications: H3T32ph, binder concentration: 10 nM) was 0.00812 ± 0.00079. For the same binder, the “peptide microarray binding signal” value ([2]; peptide modifications: H3T32ph, binder concentration: 100 nM) was 0.0157 ± 0.0015, the “peptide microarray binding signal” value [3, 5] was 0.00115 ± 3.8e-05 and the “peptide microarray binding signal” value [3, 6] was 0.001484 ± 1.4e-05. For the same binder, the “peptide microarray binding signal” value [4, 5] was 0.000574 ± 2.6e-05 and the “peptide microarray binding signal” value [4, 6] was 0.0011 ± 1.1e-05.

For PATGGVKKPHRYR [H3 30-42 P A T G G V K Kac P H R Y R], the “peptide microarray binding signal” value ([1]; peptide modifications: H3K37ac, binder concentration: 50 nM) was 0.00991 ± 0.00064, the “peptide microarray binding signal” value ([1]; peptide modifications: H3K37ac, binder concentration: 500 nM) was 0.0214 ± 0.0021 and the “peptide microarray binding signal” value ([2]; peptide modifications: H3K37ac, binder concentration: 10 nM) was 0.0263 ± 0.00079. For the same binder, the “peptide microarray binding signal” value ([2]; peptide modifications: H3K37ac, binder concentration: 100 nM) was 0.0376 ± 0.0021, the “peptide microarray binding signal” value [3, 7] was 0.0146 ± 0.0013 and the “peptide microarray binding signal” value [3, 8] was 0.014 ± 0.00079. For the same binder, the “peptide microarray binding signal” value [4, 7] was 0.0131 ± 0.00032 and the “peptide microarray binding signal” value [4, 8] was 0.00663 ± 0.00069.

In the case of PATGGVKKPHRYR [H3 30-42 P A Tph G G V Kme2 K P H R Y R], the “peptide microarray binding signal” value ([1]; peptide modifications: H3T32ph H3K36me2, binder concentration: 50 nM) is reported as 0.00313 ± 0.0002, the “peptide microarray binding signal” value ([1]; peptide modifications: H3T32ph H3K36me2, binder concentration: 500 nM) is reported as 0.00695 ± 0.00032 and the “peptide microarray binding signal” value ([2]; peptide modifications: H3T32ph H3K36me2, binder concentration: 10 nM) is reported as 0.0113 ± 0.00095. For the same binder, the “peptide microarray binding signal” value ([2]; peptide modifications: H3T32ph H3K36me2, binder concentration: 100 nM) was 0.0184 ± 0.00072, the “peptide microarray binding signal” value [3, 9] was 0.00266 ± 8.2e-05 and the “peptide microarray binding signal” value [3, 10] was 0.00262 ± 0.00017. The “peptide microarray binding signal” value [4, 9] was 0.00142 ± 7.1e-05 and the “peptide microarray binding signal” value [4, 10] was 0.00127 ± 1.3e-05.

In the case of PATGGVKKPHRYR [H3 30-42 P A Tph G G V Kac K P H R Y R], the “peptide microarray binding signal” value ([1]; peptide modifications: H3T32ph H3K36ac, binder concentration: 50 nM) is reported as 0.00502 ± 0.00015, the “peptide microarray binding signal” value ([1]; peptide modifications: H3T32ph H3K36ac, binder concentration: 500 nM) is reported as 0.0116 ± 0.0013 and the “peptide microarray binding signal” value ([2]; peptide modifications: H3T32ph H3K36ac, binder concentration: 10 nM) is reported as 0.0123 ± 0.00025. For the same binder, the “peptide microarray binding signal” value ([2]; peptide modifications: H3T32ph H3K36ac, binder concentration: 100 nM) was 0.023 ± 0.0019, the “peptide microarray binding signal” value [3, 11] was 0.00191 ± 0.00028 and the “peptide microarray binding signal” value [3, 12] was 0.00257 ± 0.00023. For the same binder, the “peptide microarray binding signal” value [4, 11] was 0.00193 ± 0.00036 and the “peptide microarray binding signal” value [4, 12] was 0.00167 ± 0.00013.

With PATGGVKKPHRYR [H3 30-42 P A Tph G G V Kme3 K P H R Y R] the “peptide microarray binding signal” value ([1]; peptide modifications: H3T32ph H3K36me3, binder concentration: 50 nM) was 0.00426 ± 9.2e-05, the “peptide microarray binding signal” value ([1]; peptide modifications: H3T32ph H3K36me3, binder concentration: 500 nM) was 0.00686 ± 0.00012 and the “peptide microarray binding signal” value ([2]; peptide modifications: H3T32ph H3K36me3, binder concentration: 10 nM) was 0.00925 ± 0.00068. For the same binder, the “peptide microarray binding signal” value ([2]; peptide modifications: H3T32ph H3K36me3, binder concentration: 100 nM) was 0.0248 ± 0.0061, the “peptide microarray binding signal” value [3, 13] was 0.0335 ± 0.008 and the “peptide microarray binding signal” value [3, 14] was 0.0116 ± 0.0022. The “peptide microarray binding signal” value [4, 13] was 0.0489 ± 0.013 and the “peptide microarray binding signal” value [4, 14] was 0.0155 ± 0.0012.
